Compound activity deposited in PubChem BioAssay by Broad Institute.
mut p53 react: restores mutant p53 pathway signaling in SW480 cells; SW480 PUMA-promoter luciferase, p53 mutant reactivation; activation, % at 9.98 µM; 28,000 tested, 1.5% active; in the data active = activation above about 52%; inconclusive = no clear call, values can overlap the other calls
STK33 inh: blocks human STK33 kinase activity. Q9BYT3. ADP-Glo luminescence, MBP substrate. inhibition, % at 12.5 µM. 27,000 tested, 0.44% active; in the data active = inhibition above about 20%; inconclusive = no clear call, values can overlap the other calls
Target sequence (Q9BYT3 whole entry, looked up): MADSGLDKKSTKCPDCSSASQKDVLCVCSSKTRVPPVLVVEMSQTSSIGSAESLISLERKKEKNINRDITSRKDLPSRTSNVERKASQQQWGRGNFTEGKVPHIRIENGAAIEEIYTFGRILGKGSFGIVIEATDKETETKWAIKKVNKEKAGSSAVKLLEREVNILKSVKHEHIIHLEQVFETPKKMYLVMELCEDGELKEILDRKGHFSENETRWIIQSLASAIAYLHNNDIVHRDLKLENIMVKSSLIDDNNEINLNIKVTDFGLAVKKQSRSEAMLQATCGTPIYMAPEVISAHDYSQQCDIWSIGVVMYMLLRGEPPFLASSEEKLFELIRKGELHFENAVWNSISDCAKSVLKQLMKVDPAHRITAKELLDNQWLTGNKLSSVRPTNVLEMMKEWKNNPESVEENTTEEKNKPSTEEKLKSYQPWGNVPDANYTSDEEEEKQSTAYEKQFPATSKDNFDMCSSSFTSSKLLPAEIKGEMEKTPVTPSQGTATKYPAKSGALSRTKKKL
MITF inhib: blocks MITF activity. TRPM1 promoter luciferase, luminescence, 24 h. inhibition, % (test concentration not listed). 37,000 tested, 0.28% active; in the data active = inhibition above about 85%; inconclusive = no clear call, values can overlap the other calls; inactive = below about 68%;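 note: human melanocyte line stably carrying TRPM1 promoter luciferase reporter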
NOMO-1 viab: STK33 inhibitor candidate reducing NOMO-1 cell viability | NOMO-1 AML viability, CellTiter-Glo luminescence, 72 h | inhibition, % (test concentration not listed) | 37,000 tested, 7.5% active; in the data active = inhibition above about 80%; inconclusive = no clear call, values can overlap the other calls
Large screens that a line does not name were inactive. Shown is part of a subset that was picked to be rich in hits.

COc1ccccc1OCC(=O)Nc1ccc(-c2nc3ccc(C)cc3[nH]2)cc1	NOMO-1 viab 110.3
CC1CCC(C(C)C)C(NC(=S)Nc2cccc(F)c2)C1 (configuration not stated)	NOMO-1 viab 122 (no result: mut p53 react)
C[C@@H]1CCCCO[C@@H](CN(C)C(=O)Nc2ccc(C(F)(F)F)cc2)[C@@H](C)CN([C@H](C)CO)C(=O)c2cc(NC(=O)c3ccccc3)ccc2O1	NOMO-1 viab 91 (no result: mut p53 react)
C[C@H](CO)N1C[C@H](C)[C@H](CN(C)Cc2ccc(-c3ccccc3)cc2)Oc2ccc(NC(=O)Nc3ccccc3)cc2C1=O	none (no result: mut p53 react)
Cc1ccc(S(=O)(=O)Nc2ccc3c(c2)CC(=O)N([C@H](C)CO)C[C@@H](C)[C@@H](CN(C)Cc2ccccc2)O3)cc1	NOMO-1 viab 84.5 (no result: mut p53 react)
Cc1ccc(S(=O)(=O)N(C)C[C@H]2Oc3ccc(NC(=O)Nc4ccc(C(F)(F)F)cc4)cc3CC(=O)N([C@@H](C)CO)C[C@H]2C)cc1	NOMO-1 viab 111 (no result: mut p53 react)
C=C1C(=O)O[C@H]2[C@H]1[C@H](O)CC(=C)[C@@H]1CC(=O)C(C)[C@H]21 (some centres not stated)	NOMO-1 viab 117.6
c1ccc(-c2nc3ccc(Cc4ccc5nc(-c6ccccn6)c(-c6ccccn6)nc5c4)cc3nc2-c2ccccn2)nc1	none
C[C@@H]1CN([C@@H](C)CO)C(=O)c2cccc(NC(=O)Nc3ccc(C(F)(F)F)cc3)c2O[C@@H]1CN(C)C(=O)Nc1ccc(C(F)(F)F)cc1	NOMO-1 viab 115 (no result: mut p53 react, STK33 inh)
C[C@H]1CN([C@@H](C)CO)C(=O)c2cc(NC(=O)Nc3cccc4ccccc34)ccc2O[C@H]1CN(C)Cc1ccncc1	NOMO-1 viab 108.3 (no result: mut p53 react, STK33 inh)
Cc1noc(C)c1S(=O)(=O)Nc1ccc2c(c1)C(=O)N([C@@H](C)CO)C[C@H](C)[C@@H](CN(C)Cc1ccc(C(=O)Nc3ccccc3N)cc1)O2	none (no result: mut p53 react, STK33 inh)
C[C@@H]1CN([C@H](C)CO)C(=O)c2cc(NC(=O)Nc3ccc(C(F)(F)F)cc3)ccc2O[C@@H]1CN(C)Cc1ccc2c(c1)OCO2	none (no result: mut p53 react, STK33 inh)
O=C(COc1ccccc1[N+](=O)[O-])Nc1cc(-c2nc3ccccc3o2)ccc1Cl	none
C[C@H]1CN([C@@H](C)CO)C(=O)c2cccc(NC(=O)Nc3ccc4c(c3)OCO4)c2O[C@@H]1CN(C)Cc1ccc(C(=O)Nc2ccccc2N)cc1	NOMO-1 viab 127 (no result: mut p53 react, STK33 inh)
O=C(CSc1nc2ccc(NC(=O)c3ccccc3)cc2s1)Nc1ccccc1C(F)(F)F	none
C[C@@H]1CN([C@H](C)CO)C(=O)c2cccc(NC(=O)Nc3ccc4c(c3)OCO4)c2O[C@H]1CN(C)Cc1ccc(-c2ccccc2)cc1	NOMO-1 viab 91.0 (no result: mut p53 react, STK33 inh)
O=C(Nc1ccc(S(=O)(=O)Nc2ccccc2Oc2ccc(Cl)cc2Cl)cc1)C1CC1	none (no result: STK33 inh, MITF inhib, NOMO-1 viab)
CSC1=N/C(=C\c2ccc(Cl)cc2)C(=O)N1CCc1c[nH]c2ccccc12	NOMO-1 viab 84.9 (no result: mut p53 react, STK33 inh)
Cc1ccc(C(O)c2nccc3ccccc23)cc1 (configuration not stated)	none (no result: mut p53 react)
C[C@@H]1CCCCO[C@@H](CN(C)C(=O)Nc2ccc(C(F)(F)F)cc2)[C@@H](C)CN([C@H](C)CO)C(=O)c2cc(NS(=O)(=O)c3ccc(F)cc3)ccc2O1	NOMO-1 viab 110 (no result: mut p53 react)
O=C(Nc1ccccc1C(=O)O)c1cccc(NS(=O)(=O)c2ccc(Cl)cc2)c1	none
C=CCn1c(-c2cccs2)nc(-c2ccccc2)c1-c1ccccc1	NOMO-1 viab 121 (no result: mut p53 react)
COc1ccc(NC(=O)Nc2cccc3c2O[C@@H](CN(C)Cc2ccc(Cl)c(Cl)c2)[C@H](C)CN([C@H](C)CO)C3=O)cc1	NOMO-1 viab 102.2 (no result: mut p53 react, STK33 inh)
Cc1ccc(S(=O)(=O)N(C)C[C@@H]2Oc3ccc(NC(=O)Nc4ccc(F)cc4)cc3CC(=O)N([C@@H](C)CO)C[C@@H]2C)cc1	NOMO-1 viab 104 (no result: mut p53 react)
C[C@@H]1CN([C@H](C)CO)C(=O)c2cc(NC(=O)Nc3cccc4ccccc34)ccc2O[C@@H]1CN(C)Cc1ccc(-c2ccccc2)cc1	NOMO-1 viab 89.9 (no result: mut p53 react, STK33 inh)
C[C@H](CO)N1C[C@H](C)[C@H](CN(C)Cc2ccc(Oc3ccccc3)cc2)Oc2ccc(NC(=O)Nc3ccc(F)cc3)cc2CC1=O	NOMO-1 viab 98 (no result: mut p53 react)
Cc1cccc(NC(=O)C2CC(=O)n3c(nc4ccccc43)N2)c1 (configuration not stated)	none
Cc1noc(C)c1S(=O)(=O)Nc1ccc2c(c1)C(=O)N([C@H](C)CO)C[C@H](C)[C@H](CN(C)C(=O)Nc1ccc(C(F)(F)F)cc1)OCCCC[C@@H](C)O2	NOMO-1 viab inconclusive (no result: mut p53 react)
C[C@@H]1CN([C@@H](C)CO)C(=O)Cc2cc(NS(=O)(=O)c3ccc(Cl)cc3)ccc2O[C@@H]1CN(C)Cc1ccccc1	NOMO-1 viab inconclusive (no result: mut p53 react)
Cc1sc(NC(=O)c2cc(-c3ccccn3)nc3ccccc23)c(C(=O)NC2CCCCC2)c1C	none
COc1ccc(S(=O)(=O)NCc2ccccc2)cc1-c1nnc2c3ccccc3c(C)nn12	NOMO-1 viab 115.7
C[C@H]1CN([C@@H](C)CO)C(=O)c2cc(NC(=O)Nc3cccc4ccccc34)ccc2O[C@@H]1CN(C)Cc1ccc(-c2ccccc2)cc1	NOMO-1 viab 101.7 (no result: mut p53 react)
C[C@H](CO)N1C[C@H](C)[C@H](CN(C)Cc2ccc(C(=O)Nc3ccccc3N)cc2)Oc2ccc(NC(=O)Cc3cn(C)c4ccccc34)cc2CC1=O	NOMO-1 viab 127.0 (no result: mut p53 react, STK33 inh)
COc1cc(/C(C)=C/C(C)O)oc(=O)c1C (configuration not stated)	none
